From PubChem
This is a sample that favours compounds with a hit; in the whole collection about 7.4% have one here.
Rab9 promoter act: qHTS Assay for Rab9 Promoter Activators; Huh7 Rab9 promoter-luciferase reporter, luminescence, 24 h; Potency, µM (doses to about 9.22 µM), for the others: top-dose activation, negative = inhibition, actives largely listed as activators; 2.8% of 320,000 active; AID 485297, 2010; note: % of control where 0% means no effect; nearly all actives have a fitted effect of over 60% in size
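Stable Rab9-luc Huh7, 1500 cells/well, 2 h settle; cmpd in DMSO, 24 h, 37 °C/5% CO2; luciferase reagent 10 min RT; luminescence.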
FLuc modulator: qHTS profiling assay for firefly luciferase inhibitor/activator using purifed enzyme and Km concentrations of substrates (counterscreen for miR-21 project). Luciferin 4-monooxygenase (Photinus pyralis), P08659. purified FLuc, Km substrates, luminescence inhibition. Potency, µM (highest dose often 57.5 µM), for inactives: at the top dose activity change, negative = inhibition, most hits filed as inhibitors. 6.9% of 360,000 active. AID 588342, 2011;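 note: plate controls were vehicle for no effect and reference inhibitor for full effect; nearly all actives have a fitted effect of over 55% in size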
Target sequence (P08659 whole entry, looked up): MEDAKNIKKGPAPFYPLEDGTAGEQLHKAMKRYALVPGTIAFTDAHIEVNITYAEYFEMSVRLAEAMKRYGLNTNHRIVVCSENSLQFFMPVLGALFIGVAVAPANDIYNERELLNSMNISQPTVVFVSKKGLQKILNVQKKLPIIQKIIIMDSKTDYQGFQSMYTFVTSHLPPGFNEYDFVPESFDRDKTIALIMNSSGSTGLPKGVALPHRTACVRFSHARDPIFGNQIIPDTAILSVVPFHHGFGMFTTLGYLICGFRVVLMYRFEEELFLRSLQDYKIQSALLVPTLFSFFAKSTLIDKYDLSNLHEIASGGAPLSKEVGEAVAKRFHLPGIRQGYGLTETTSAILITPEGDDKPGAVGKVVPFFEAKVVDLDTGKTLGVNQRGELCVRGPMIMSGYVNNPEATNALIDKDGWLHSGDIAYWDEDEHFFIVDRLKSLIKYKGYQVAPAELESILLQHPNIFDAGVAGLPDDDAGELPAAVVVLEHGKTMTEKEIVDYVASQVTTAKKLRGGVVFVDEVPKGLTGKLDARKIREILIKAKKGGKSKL
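Purified P. pyralis luciferase (10nM final) with 10uM D-luciferin and 10uM ATP (Km levels) in 50mM Tris acetate pH 7.5, 10mM Mg acetate, 0.01% Tween-20, 0.05% BSA; qHTS 6-point titration, ~60 µM downward; luminescence read.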
p53 reactivator: qHTS assay for re-activators of p53 using a Luc reporter; H1299 p53-A138V BP100-luciferase reporter, luminescence, 24 h; Potency, µM (highest dose often 92.2 µM), for inactives: at the top dose activity change, positive = activation, actives largely listed as activators; 0.063% of 320,000 active; AID 504706, 2011; note: % of control where 0% means no effect; nearly all actives have a fitted effect of over 45% in size
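p53-null H1299 cells stably carrying temperature-sensitive p53-A138V and a BP100-luciferase reporter were pinned with compounds (4-point, 1:5 series) and held 24 hrs at 37 deg C. Luminescence was read 10 min after detection reagent.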
SMN2 splice up: qHTS Assay for Enhancers of SMN2 Splice Variant Expression; HEK293 SMN2-luciferase splicing reporter, luminescence, 30-36 h; Potency, µM (series often up to 46.1 µM), without a hit: at the top dose activity change, positive = activation, actives largely listed as activators; 2.8% of 210,000 active; note: % of control where 0% means no effect; nearly all actives have a fitted effect of over 55% in size
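HEK293 cells carry an SMN2 […]–luciferase reporter in which exon 7 inclusion puts luciferase in frame. Cells were plated 10-12 h before compound addition, then incubated 30-36 h at 37C. ONE-Glo luminescence was read; sodium butyrate at 4.5 mM final served as control.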
ELG1 genotox: qHTS screen for small molecules that induce genotoxicity in human embryonic kidney (HEK293T) cells expressing luciferase-tagged ELG1; AID 504466, 2011; HEK293T ELG1-luciferase reporter, luminescence, 16 h; 1.3% of 330,000 active; Potency, µM (doses to about 46 µM), for the others: top-dose activity change, positive = activation, actives largely listed as activators; note: % of control where 0% means no effect; nearly all actives have a fitted effect of over 60% in size
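Quantitative HTS format in 1536-well plates. HEK293T ELG1-luciferase reporter cells receive test compound and are incubated 16 hr at 37 °C, 5% CO2; ONE-Glo added, 30 min room temperature, then luminescence read.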
NPC1 promoter act: qHTS Assay for NPC1 Promoter Activators. Huh7 NPC1 promoter luciferase reporter, 24 h. Potency, µM (top dose mostly 9.22 µM), for the others: top-dose activation, actives largely listed as activators. 2.4% of 320,000 active; note: % of control where 0% means no effect; nearly all actives have a fitted effect of over 60% in size
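Stable NPC1-promoter luciferase Huh7 line; cpd (DMSO) 24 h, 37 °C, 5% CO2; Amplite luciferase reagent 10 min RT; luminescence readout. qHTS format.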
Active calls of the source: *; ? = inconclusive; . = no result shown; [ ] = another dose, or the depositor's remark. Calls come from the whole dose curve; as a rule, active = well fitted curve in the direction sought with a large enough effect; inconclusive = small, poorly fitted or top-dose-only effect, or another doubt; inactive = no such curve, though single readings can be large; an effect the other way counts as inactive or inconclusive. Potency is the fitted concentration of half-maximal effect.

SMILES	Rab9 promoter act	FLuc modulator	p53 reactivator	SMN2 splice up	ELG1 genotox	NPC1 promoter act
Cc1cccc(C(=O)N2CCN(S(=O)(=O)N3CCCCCC3)CC2)c1	2%	1%	-2%	.	-19%	1%
O=C(NCC(=O)N1CCCCC1)c1sc2ccccc2c1Cl	2.2µM*	8.5µM*	?	.	?	1.8µM*
O=C(O)CN1C(=O)COc2ccc(S(=O)(=O)N3CCCCCC3)cc21	3%	2%	8%	.	0%	3%
Cc1cc(C)cc(NC(=O)Nc2ccc3c(c2)CCC3)c1	?	-20%	6%	.	14%	?
O=C(O)CC[C@@]1(c2ccccc2)NC(=O)NC1=O	.	.	.	-6%[9.22 µM]	.	.
Cc1nnc(SCC(=O)Nc2nsc(-c3ccccc3)n2)s1	17%	?	?	16%	-4%	10%
CCCCn1cc2c(c1-c1ccccc1Br)c(=O)n(C)c(=O)n2C	.	-2%	.	7%	.	.
Cc1cc(C)n(-c2nc(NCCO)c3c4c(sc3n2)CCCC4)n1	0%	?	-4%	-16%	5%	-1%
CC(N)(C(=O)O)c1ccc(S(=O)(=O)O)cc1 (stereo not given)	.	.	.	16%	.	.
CC(=O)Nc1ccc(-c2csc(Nc3ccccn3)n2)cc1	0.45µM*	?	?	.	?	0.5µM*
Cc1ccc(SCc2nc3ccccc3[nH]2)cc1	?	6µM*	16%	?	12%	2.2µM*
O=C(/C=C/c1ccco1)NCCc1ccccc1	?	?	?	.	0%	?
Cc1ccc(OCCNC(=O)c2cccc(C)c2)cc1	5%	1%	.	.	3%	16%
COc1cc(NC(=O)n2ncc3cc(Cl)ccc32)cc(OC)c1	?	12µM*	3%	.	?	18%
Cc1cccc2sc(NC(=O)c3ccc(Cl)s3)nc12	21%	?	?	-33%	7%	2%
COc1ccc(-c2noc(-c3cccs3)n2)cc1OC	1.6µM*	2.4µM*	?	.	?	1.3µM*
Cc1cc2oc(C(=O)Nc3c(C)n(C)n(-c4ccccc4)c3=O)cc(=O)c2cc1C	.	2%	.	25%	.	.
Cc1coc(C)c1C(=O)Nc1ccc2ccccc2c1	2.8µM*	11µM*	.	.	?	3.5µM*
COc1ccc(NC(=O)COCc2cc(-c3cccs3)on2)cc1	.	-14%	.	.	.	.
COc1ccc(-n2ncc3c(N4CCC(C(N)=O)CC4)ncnc32)cc1	2.8µM*	15µM*	16%	0%	0%	3.5µM*
CC(Sc1ccccc1)C(=O)N1CCN(S(=O)(=O)c2ccc(Cl)cc2)CC1 (stereo not given)	-2%	-1%	-3%	.	-13%	1%
COc1ccccc1OCC(=O)Nc1cccc(-c2nnc(-c3ccco3)o2)c1	15%	12µM*	0%	18µM*	-7%	29%
CC(=O)c1ccccc1NC(=O)c1ccc2c(c1)NC(=O)C(C)S2 (stereo not given)	?	15µM*	6%	.	?	?
O=C(/C=C/c1ccccc1)c1c[nH]c2ccccc12	0.35µM*	0.19µM*	14%	.	?	0.63µM*
O=C(c1ccccc1)c1cccc(NC(=O)c2ccco2)c1	4µM*	27µM*	?	18%	?	25%
SMILES	Rab9 promoter act	FLuc modulator	p53 reactivator	SMN2 splice up	ELG1 genotox	NPC1 promoter act
NC(=O)c1cc([N+](=O)[O-])ccc1NCC1CCCCC1	17%	-14%	?	.	9%	15%
CCOc1ccc(OCC)c(Nc2nc3ccc(C(=O)c4ccccc4)cc3n3cnnc23)c1	.	-1%	.	.	.	.
c1ccc(-n2ncc3c(N4CCCCC4)ncnc32)cc1	?	0.27µM*	-8%	-87%	0.46µM*	0.32µM*
COc1cccc(NC(=O)c2ccco2)c1	?	?	26%	10µM*	15µM*	?
Cc1ccc(N(C(=O)Nc2ccccc2)C2=NCC(C)S2)cc1 (stereo not given)	-6%	-18%	12%	-4%	6%	0%
O=C(Nc1c(-c2ccccc2)nc2ncccn12)c1cc2ccccc2oc1=O	2%	0%	-3%	6%	0%	1%
Cc1ccc(-c2nnc(-c3cccs3)o2)cc1	1.6µM*	6.7µM*	5%	13µM*	5.2µM*	3.5µM*
COc1ccc(OCCn2c(C3CC(=O)N(c4ccc(F)cc4)C3)nc3ccccc32)cc1 (stereo not given)	.	-2%	.	-4%	.	.
COc1ccc(CN2C(=O)c3ccccc3C(/C=N\OCc3ccc(F)cc3)C2=O)cc1 (stereo not given)	3%	21µM*	9%	-52%	-7%	-2%
O=C(c1cc(COc2ccc(F)cc2Cl)on1)N1CC2C[C@@H]3CC1C[C@H](C2)C3	2.5µM*	6.7µM*	?	.	9.2µM*	3.2µM*
CC1=NN(c2ccccc2)C(=O)/C1=C\C=C1/N(C)c2ccccc2C1(C)C	-2%	?	-5%	-22%	-9%	0%
Cc1ccc(C(=O)Nc2cccc(NC(=O)c3ccc(C)c([N+](=O)[O-])c3)n2)cc1[N+](=O)[O-]	-2%	-19%	15%	.	-1%	-5%
Cc1cc(SCC(=O)c2ccccc2)nc(C)n1	2.5µM*	12µM*	17%	29%	?	3.5µM*
CC(=O)SC[C@@H](Cc1ccccc1)C(=O)NCC(=O)OCc1ccccc1	.	.	.	0%[20.6 µM]	.	.
Cc1cc(C(=O)O)ccc1-n1c(C)cc(/C=C(/C#N)C(=O)Nc2ccccc2)c1C	1%	?	-5%	.	-3%	-2%
CC1(C(=O)OCC(=O)Nc2ccc3ccccc3c2)CC1(Cl)Cl (stereo not given)	26%	19µM*	-1%	0%	1%	17%
COc1ccc2sc(NC(=O)c3ccco3)nc2c1	0.35µM*	0.76µM*	?	?	?	0.5µM*
O=C(Nc1ccc2c(c1)OCO2)N1CCN(S(=O)(=O)c2ccc(Cl)cc2)CC1	-4%	1%	12%	-9%	-11%	-2%
Cc1nnc(NC(=O)c2ccc(S(=O)(=O)C(F)F)cc2)s1	2.2µM*	5.4µM*	11%	.	?	?
O=C(CSc1nnc(-c2ccccc2)o1)N1CCCC1	?	?	?	.	30%	?
COc1ccc(/C=C/C(=O)O)cc1	.	.	1%	.	-1%	.
